Screening results from PubChem BioAssay.
The sample as a whole holds a higher share of hits than the screen did.
Dicer processing – blocks human Dicer maturation of pre-miR-21; Q9UPY3; z-score at 25 µM; 6% of 47,000 active; AID 1347074; cat-ELCCA pre-miR-21 Dicer processing, chemiluminescence; stronger effect = higher value; in the data active means z-score above about 3, passing the limit was not always enough;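 further: plate controls were vehicle for no effect and no enzyme for full effect; higher signal means more uncleaved substrate so more Dicer inhibition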
Target sequence (Q9UPY3 whole entry, looked up): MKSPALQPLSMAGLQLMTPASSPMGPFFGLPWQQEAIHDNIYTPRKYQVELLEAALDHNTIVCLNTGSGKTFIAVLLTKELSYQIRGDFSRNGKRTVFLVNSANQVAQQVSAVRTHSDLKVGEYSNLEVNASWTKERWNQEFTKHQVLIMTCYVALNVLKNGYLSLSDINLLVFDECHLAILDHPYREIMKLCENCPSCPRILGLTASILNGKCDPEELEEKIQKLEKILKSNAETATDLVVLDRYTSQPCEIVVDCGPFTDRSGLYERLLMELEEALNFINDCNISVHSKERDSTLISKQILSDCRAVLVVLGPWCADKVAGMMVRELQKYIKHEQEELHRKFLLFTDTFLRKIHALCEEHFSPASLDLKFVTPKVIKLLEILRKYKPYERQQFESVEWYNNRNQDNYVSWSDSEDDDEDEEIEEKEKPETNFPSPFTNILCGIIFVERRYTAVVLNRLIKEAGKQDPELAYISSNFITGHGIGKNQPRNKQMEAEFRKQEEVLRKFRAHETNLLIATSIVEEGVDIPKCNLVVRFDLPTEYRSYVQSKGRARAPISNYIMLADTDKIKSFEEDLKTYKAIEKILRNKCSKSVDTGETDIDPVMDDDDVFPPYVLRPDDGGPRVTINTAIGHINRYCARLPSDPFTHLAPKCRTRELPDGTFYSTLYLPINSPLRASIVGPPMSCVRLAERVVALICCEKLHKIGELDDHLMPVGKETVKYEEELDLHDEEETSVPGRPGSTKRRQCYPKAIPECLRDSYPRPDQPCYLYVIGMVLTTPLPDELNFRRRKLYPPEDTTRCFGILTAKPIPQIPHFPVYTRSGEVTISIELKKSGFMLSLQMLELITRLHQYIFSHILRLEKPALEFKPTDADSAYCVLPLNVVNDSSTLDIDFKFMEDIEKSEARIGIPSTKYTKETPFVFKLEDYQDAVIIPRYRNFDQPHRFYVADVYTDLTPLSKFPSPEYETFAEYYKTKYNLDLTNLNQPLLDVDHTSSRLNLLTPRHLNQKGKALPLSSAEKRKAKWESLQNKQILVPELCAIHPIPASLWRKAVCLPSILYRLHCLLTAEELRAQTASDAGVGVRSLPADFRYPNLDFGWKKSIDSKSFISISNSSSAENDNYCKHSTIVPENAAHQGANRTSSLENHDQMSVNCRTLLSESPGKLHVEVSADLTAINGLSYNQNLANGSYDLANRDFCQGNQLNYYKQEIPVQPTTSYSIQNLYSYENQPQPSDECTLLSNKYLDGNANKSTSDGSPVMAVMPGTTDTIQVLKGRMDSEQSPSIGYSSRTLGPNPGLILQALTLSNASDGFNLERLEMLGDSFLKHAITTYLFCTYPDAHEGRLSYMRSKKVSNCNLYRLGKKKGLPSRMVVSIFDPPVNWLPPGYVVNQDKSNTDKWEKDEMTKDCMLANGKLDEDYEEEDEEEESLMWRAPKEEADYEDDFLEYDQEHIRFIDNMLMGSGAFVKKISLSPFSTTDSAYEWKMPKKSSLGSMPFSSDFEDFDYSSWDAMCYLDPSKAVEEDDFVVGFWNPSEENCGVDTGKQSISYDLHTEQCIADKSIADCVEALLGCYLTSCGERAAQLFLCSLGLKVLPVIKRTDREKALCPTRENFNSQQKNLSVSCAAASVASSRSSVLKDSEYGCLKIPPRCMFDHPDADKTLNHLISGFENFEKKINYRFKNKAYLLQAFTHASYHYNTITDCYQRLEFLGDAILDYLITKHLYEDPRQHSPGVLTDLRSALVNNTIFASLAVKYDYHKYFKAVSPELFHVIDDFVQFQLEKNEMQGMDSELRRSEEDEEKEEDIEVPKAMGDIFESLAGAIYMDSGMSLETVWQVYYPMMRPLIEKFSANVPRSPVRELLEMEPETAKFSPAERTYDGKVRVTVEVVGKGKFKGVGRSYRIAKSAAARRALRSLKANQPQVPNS
* = called active by the depositor.

SMILES | Dicer processing
O=C(Nc1cscc1S(=O)(=O)c1ccc(Cl)cc1)C(Cl)(Cl)Cl | -1.4
COC(=O)C1=C(C)NC2=C(C(=O)CC(c3ccc(Cl)cc3)C2)C1c1ccc(C)cc1 (stereo unspecified) | 0.95
CCOC(=O)CNC(=O)c1ccc([N+](=O)[O-])o1 | 2.6
CN(C)CC1(C(OC(=O)c2ccc([N+](=O)[O-])cc2)c2cccc(F)c2)CCCCC1 (stereo unspecified) | 0.22
CCOCCOC(=O)C1=C(C)NC2=C(C(=O)CC(C)(C)C2)C1c1ccc(C)o1 (stereo unspecified) | 0.17
CN(C)c1ncnc2c1[nH]c1ccccc12 | 3.5*
Cc1ccc(NS(=O)(=O)c2ccc(Cl)cc2)c([N+](=O)[O-])c1 | -0.45
Fc1ccc(OCc2nn3c(Cc4ccccc4)nnc3s2)cc1 | -0.8
Cc1cc(C(=O)Nc2ccccc2)oc(=O)c1 | -2.2
CCOC(=O)c1sc2nc(SCc3ccccc3)nc(-c3ccc(OC)cc3)c2c1N | -0.74
CCOc1ccc2nc(SCC(=O)Nc3ncccn3)sc2c1 | 0.87
COC(=O)C1=C(C)NC2=C(C(=O)CC(C)(C)C2)C1c1ccc(N(C)C)cc1 (stereo unspecified) | 82
O=C(Nc1nnc(CCS(=O)(=O)c2ccc3ccccc3c2)s1)C1CCCCC1 | -0.45
Cc1nn(-c2ccc(Cl)cc2)c2nc(-c3ccco3)cc(C(F)(F)F)c12 | 4.7*
S=C(NCC1CC1)Nc1ccc2[nH]ccc2c1 | 4.8*
CS(=O)(=O)Nc1ccc(Cl)cc1 | -1.2
O=C(O)c1ccccc1N1C(=O)C2C3c4ccccc4C(c4ccccc43)C2C1=O (stereo unspecified) | 4.6*
CCOC(=O)Cc1nc2ccccc2[nH]1 | 2.8
Cn1nccc1NC(=O)CC(C)(C)CC(=O)O | 0.37
O=c1[nH]c2ccccc2n1Cc1ccc(Cl)cc1 | 0.77
O=C1CC(c2cccc(Br)c2)Nc2ccc3ccccc3c21 (stereo unspecified) | 3.4*
Cc1ccc(C(=O)CC2(O)C(=O)Nc3ccccc32)cc1 (stereo unspecified) | -0.4
C=CCN1C(=O)C(O)(CC(=O)c2c(C)cc(C)cc2C)c2ccccc21 (stereo unspecified) | 0.2
O=C(O)c1cccc2cccc(Sc3cccc4ccccc34)c12 | 0.88
CC1(C)CC(=O)C(C(C2=C(O)CC(C)(C)CC2=O)c2cc(Br)ccc2O)C(=O)C1 (stereo unspecified) | -0.06
SMILES | Dicer processing
CC1CC(=O)c2cnc(N3CCCCC3)nc2C1 (stereo unspecified) | 1.9
O=C(OCc1ccccc1)c1cnc(N2CCOCC2)nc1C(F)(F)F | -1.8
COC(=O)C1=C(C)NC2=C(C(=O)CC(c3ccccc3)C2)C1c1ccccc1F (stereo unspecified) | 8
CC(C)S(=O)(=O)C/C(N)=N/OS(=O)(=O)c1ccc(Cl)cc1 | -1.5
COc1ccc2nc(C)cc(Cl)c2c1 | 2.7
CCc1nnc2sc(-c3cc(C)nc4ccccc34)nn12 | -1.1
CC(=O)[C@@]12OC(C)(c3ccccc3)O[C@@H]1C[C@H]1[C@@H]3CCC4=CC(=O)CC[C@]4(C)[C@H]3CC[C@@]12C (stereo partly specified) | -0.12
O=S(=O)(Nc1ccccc1N1CCCCC1)c1ccc(C(F)(F)F)cc1 | 3.3*
COc1cccc(-n2c(/C=C/c3cn(C)c4ccccc34)nc3ccccc3c2=O)c1 | 6.8
O=c1nc2n(-c3ccc([N+](=O)[O-])cc3)nc(-c3ccc(Cl)cc3Cl)n2nc1Cc1ccc(Cl)cc1 | 0.99
CCOC(=O)C1=C(C)NC2=C(C(=O)CCC2)C1c1ccc(C(=O)OC)cc1 (stereo unspecified) | -0.27
CC1CCN(C(=O)CCCC(=O)O)CC1 | 0.92
Cc1cc(OCOc2ccc(Cl)c(C)c2)ccc1Cl | -1.3
O=C1c2oc3ccccc3c(=O)c2C(c2ccc(OCc3ccccc3)cc2)N1c1ccccn1 (stereo unspecified) | 2
Clc1ccc(-c2noc(Cc3ccccc3)n2)cc1 | -5.2
Cc1ccccc1-c1n[nH]c(=S)o1 | -1.2
S=c1[nH]nc(Nc2ccccc2Cl)s1 | -1.7
COc1cccc(-c2nc(-c3ccc(-c4ccc(C)cc4)nc3OC)no2)c1 | 0.58
N#Cc1nc(-c2ccccc2OC(F)(F)F)oc1N | 11
COc1ccc2c(c1)SC1=NS(=O)(=O)CCN12 | -0.4
CCN(CC)CCn1c2ccc(C)cc2c2nc3ccccc3nc21 | 0.68
NNC(=S)Nc1cccc(Cl)c1Cl | 4.3*
O=C(O)CCN1CCC(C(=O)O)CC1 | 0
CN1CCN(C(=O)Oc2ccccc2)CC1 | 3.8*
COc1ccc(C2Oc3ccccc3C3CC(c4ccccc4O)=NN32)cc1OC (stereo unspecified) | 4.8*
SMILES | Dicer processing
COc1ccc2nc3ccccc3c(N)c2c1 | 4*
COc1ccc(C2CC(=O)C3=C(C2)Nc2ccccc2NC3c2ccccc2OC(C)C)cc1 (stereo unspecified) | 2.2
O=C(O)CCC(=O)Nc1ccc(OC(F)(F)F)cc1Br | -1
O=C(O)CCC(=O)c1ccc2c(c1)OCCCO2 | 1.2
COc1ccc(S(=O)(=O)Nc2cc(OC)c(Cl)cc2OC)cc1 | 1.3
COC(=O)c1c(C)oc2ccc(OC(C)C(=O)O)cc12 (stereo unspecified) | -0.16
COc1ccc(C2CC(=O)C3=C(C2)Nc2ccccc2NC3c2cccc3ccccc23)cc1OC (stereo unspecified) | 5.4*
Cn1c2ccccc2n2c(CCC(=O)O)c(-c3ccccc3)nc12 | -0.32
CC(NC(=S)Nc1ccc(Oc2ccc(Cl)cc2)cc1)c1ccccc1 (stereo unspecified) | 3.9*
CN(CCC#N)c1ccc(C=C2C(=O)NC(=O)NC2=O)cc1 | -3.5
CCOC(=O)c1cnc2c(-c3ccccc3)c(C(F)(F)F)sc2c1OCC | -0.56
CCN(CC)c1ncc2c(SCC(N)=O)nc(SCC(N)=O)nc2n1 | 0.41
CN1C(=O)CC(NCc2ccc(S(N)(=O)=O)cc2)C1=O (stereo unspecified) | 3.2*
Cc1ccc(C)c(C2Nc3ccccc3NC3=C2C(=O)CC(c2cccs2)C3)c1 (stereo unspecified) | 3.4*
